Out of some 310,000 compounds screened, about 14,000 (4.5%) showed an effect of 50% or more. Effects have a minus sign here. The full list was thinned out, with strong results kept by preference.
Each compound was assayed against human ether-à-go-go-related gene (hERG) potassium channel (human, UniProt Q12809) (assay: primary screen, population patch clamp on CHO cells stably expressing hERG; higher = less effect of the substance).
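Further: peak tail current of the secondary pulse compared with the same well before compound.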

Sequence of human ether-à-go-go-related gene (hERG) potassium channel (Q12809 whole entry, looked up): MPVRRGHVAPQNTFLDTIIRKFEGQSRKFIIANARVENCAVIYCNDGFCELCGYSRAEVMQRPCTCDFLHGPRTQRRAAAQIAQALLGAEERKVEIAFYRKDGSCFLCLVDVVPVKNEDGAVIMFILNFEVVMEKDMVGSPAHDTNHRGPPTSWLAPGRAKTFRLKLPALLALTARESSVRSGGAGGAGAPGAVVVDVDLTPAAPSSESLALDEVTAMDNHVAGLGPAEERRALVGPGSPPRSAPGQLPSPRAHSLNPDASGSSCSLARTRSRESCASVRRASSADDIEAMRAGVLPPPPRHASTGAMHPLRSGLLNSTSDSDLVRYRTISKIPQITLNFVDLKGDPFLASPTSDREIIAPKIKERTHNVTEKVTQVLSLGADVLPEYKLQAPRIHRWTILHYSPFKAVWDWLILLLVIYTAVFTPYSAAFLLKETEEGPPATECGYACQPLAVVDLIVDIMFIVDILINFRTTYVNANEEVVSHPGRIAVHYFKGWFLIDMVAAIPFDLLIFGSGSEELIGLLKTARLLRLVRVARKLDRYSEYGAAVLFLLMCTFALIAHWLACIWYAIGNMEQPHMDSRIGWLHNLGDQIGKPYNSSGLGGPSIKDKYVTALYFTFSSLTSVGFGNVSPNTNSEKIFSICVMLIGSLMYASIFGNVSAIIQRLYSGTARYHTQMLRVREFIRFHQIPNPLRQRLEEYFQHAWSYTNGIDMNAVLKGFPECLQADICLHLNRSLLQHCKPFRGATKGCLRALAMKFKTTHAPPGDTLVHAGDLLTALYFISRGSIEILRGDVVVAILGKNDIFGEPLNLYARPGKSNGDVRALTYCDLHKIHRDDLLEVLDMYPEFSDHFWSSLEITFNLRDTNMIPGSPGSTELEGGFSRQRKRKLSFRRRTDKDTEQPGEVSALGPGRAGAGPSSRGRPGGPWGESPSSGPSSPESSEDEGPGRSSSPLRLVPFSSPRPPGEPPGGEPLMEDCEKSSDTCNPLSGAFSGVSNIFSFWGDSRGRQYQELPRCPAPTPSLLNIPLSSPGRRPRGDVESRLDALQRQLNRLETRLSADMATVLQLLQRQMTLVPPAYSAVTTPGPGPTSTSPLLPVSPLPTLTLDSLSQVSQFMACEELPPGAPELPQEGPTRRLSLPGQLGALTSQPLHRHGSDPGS

| Structure (SMILES) | hERG current change (%, negative = inhibition) at 10uM |
| --- | --- |
| O=C(CCCOc1ccccc1)N1CCN(c2ccccn2)CC1 | -8.9% |
| CCN(Cc1ccc(NC(C)=O)cc1)CC1CCCN(CCc2cccc(OC)c2)C1 (stereo not drawn) | -30.3% |
| CCN1C(=O)[C@H]2[C@@H](c3ccc(OC)cc3)N3C(=O)CN(CCOC)C(=O)[C@@]3(C)[C@H]2C1=O | -2.75% |
| O=[N+]([O-])c1ccc(CSC2=NCCS2)cc1 | -15.3% |
| O=c1[nH]c2ccccc2n1C1CCCCC1 | -5.49% |
| CCOc1ccc(-c2cc(CCCC(=O)NCc3cccnc3)no2)cc1 | -35% |
| CC(Sc1nnc(C2CCCCC2)n1N)C(=O)NCc1ccc2c(c1)OCO2 (stereo not drawn) | 3.2% |
| CC(O)CNc1nc2ccccc2n1-c1ncnc2sc3c(c12)CCC3 (stereo not drawn) | -55.5% |
| COc1cccc(NC(=O)C(c2ccccc2)N2CCN(CC(=O)N3CCOCC3)CC2)c1 (stereo not drawn) | -36.8% |
| CC(C)COC(=O)Nc1ccccc1C(=O)N1CCOCC1 | 9.75% |
| Cc1[nH]c2ccccc2c1/C=N/n1cnnc1 | 10.2% |
| Cc1nc(N2CCN(C(=O)COc3ccccc3)CC2)c2c(C)c(C)sc2n1.Cl | -69.3% |
| COc1ccc(C2Nc3ccccc3C(=O)N2Cc2ccccc2)cc1CN1CCOCC1 (stereo not drawn) | -63.5% |
| CC1CCCC(NC(=O)COC(=O)c2ccc3ncsc3c2)C1C (stereo not drawn) | -3.48% |
| Cc1ccc(N2C(S)=C(C#N)C(=O)NC2c2cccs2)cc1 (stereo not drawn) | 15.2% |
| Cn1c(SCC(=O)Nc2nc3c(s2)CCCC3)nnc1-c1ccccc1 | -16.4% |
| COCC1CCN(C(=O)c2cc(COc3ccc4c(c3)CCCC4)on2)C1 (stereo not drawn) | -24.9% |
| COc1cccc(CNC(=O)C2Cc3ccccc3CN2C(C)=O)c1 (stereo not drawn) | 2.81% |
| COc1ccccc1CCCNC(=O)C1CCC(=O)N(Cc2ccccc2F)C1 (stereo not drawn) | -1.76% |
| CN(Cc1ccccc1Cl)C(=O)C1CCC(=O)N(CCc2cccc(F)c2)C1 (stereo not drawn) | -52.5% |
| Cc1ccc(NC(=O)COc2ccc(CCO)cc2-n2nc3ccccc3n2)cc1C | 6.89% |
| CC1(C)C2CCC13CS(=O)(=O)N[C@@H]3C2 (stereo partly drawn) | 20.5% |
| COc1ccc(OCc2nc3c4c(ncn3n2)-c2ccccc2CC42CCCC2)cc1 | 6.66% |
| CCOc1ccc(C2=CSC3=NCCN23)cc1 | -4.08% |

From PMC4336329 (PLoS ONE, 2015)
